# Screening data deposited in PubChem by National Center for Advancing Translational Sciences (NCATS).
# FLuc inh = Firefly luciferase inhibition profiling of diverse chemical library using quantitative high-throughput screening; Luciferin 4-monooxygenase (Photinus pyralis), P08659; purified P. pyralis luciferase, luminescence, biochemical; Potency, µM (top dose mostly 115 µM), actives largely listed as inhibitors; 76,000 tested, 2.5% active; AID 1347043, 2019; further: nearly all actives have a fitted effect of over 65% in size
#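 Luminescence read by CCD imager after adding enzyme (10nM final) to wells holding compound, titrated in qHTS. Substrates 10uM each D-luciferin and ATP; buffer 50mM Tris acetate pH 7.5, 10mM Mg acetate, Tween-20, BSA.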
# NIH3T3 tox = Cytotoxic Profiling in NIH 3T3 Cell Line of Diverse Libraries Using Quantitative High-Throughput Screening. AID 1345082, 2018. Potency, µM (titrated, usually from 96.7 µM), without a hit: top-dose activity change, negative = cytotoxicity, actives largely listed as inhibitors. 94,000 tested, 4.3% active. NIH 3T3 viability, CellTiter-Glo ATP luminescence, 48-72 h; further: nearly all actives have a fitted effect of over 55% in size
#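 Cytotoxicity is measured as loss of cellular ATP: NIH 3T3 cells (400/well) are exposed to compound for 48 or 72 hr at 37 °C, then CellTiter-Glo luminescence is imaged after 10 min at room temperature.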
# HEK293 tox = Cytotoxic Profiling in HEK 293 Cell Line of Diverse Libraries Using Quantitative High-Throughput Screening; HEK 293 viability, ATP luminescence (CellTiter-Glo), 48-72 h; Potency, µM (doses to about 115 µM), without a hit: at the highest dose activity change, negative = cytotoxicity, usual class: inhibitors; 94,000 tested, 6.6% active; further: nearly all actives have a fitted effect of over 60% in size
#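 qHTS cytotoxicity; HEK 293, 250 cells/well; compound pinned; 48 or 72 hr, 37 degree Celsius, 5% CO2, 95% humidity; CellTiter-Glo, 10 min RT; luminescence (ATP).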
# NPR1 antag = Natriuretic polypeptide receptor (hNpr1) antagonism - Primary qHTS; Atrial natriuretic peptide receptor 1 (Homo sapiens), P16066; HEK293 hNpr1 GloSensor cGMP, ANP-stimulated luminescence; Potency, µM (doses to about 46.3 µM), for the others: at the highest dose activity change, negative = inhibition, most hits filed as inhibitors; 76,000 tested, 1.6% active; AID 1347048, 2019; calls by dose curve; further: nearly all actives have a fitted effect of over 60% in size
# Target sequence (P16066 whole entry, looked up): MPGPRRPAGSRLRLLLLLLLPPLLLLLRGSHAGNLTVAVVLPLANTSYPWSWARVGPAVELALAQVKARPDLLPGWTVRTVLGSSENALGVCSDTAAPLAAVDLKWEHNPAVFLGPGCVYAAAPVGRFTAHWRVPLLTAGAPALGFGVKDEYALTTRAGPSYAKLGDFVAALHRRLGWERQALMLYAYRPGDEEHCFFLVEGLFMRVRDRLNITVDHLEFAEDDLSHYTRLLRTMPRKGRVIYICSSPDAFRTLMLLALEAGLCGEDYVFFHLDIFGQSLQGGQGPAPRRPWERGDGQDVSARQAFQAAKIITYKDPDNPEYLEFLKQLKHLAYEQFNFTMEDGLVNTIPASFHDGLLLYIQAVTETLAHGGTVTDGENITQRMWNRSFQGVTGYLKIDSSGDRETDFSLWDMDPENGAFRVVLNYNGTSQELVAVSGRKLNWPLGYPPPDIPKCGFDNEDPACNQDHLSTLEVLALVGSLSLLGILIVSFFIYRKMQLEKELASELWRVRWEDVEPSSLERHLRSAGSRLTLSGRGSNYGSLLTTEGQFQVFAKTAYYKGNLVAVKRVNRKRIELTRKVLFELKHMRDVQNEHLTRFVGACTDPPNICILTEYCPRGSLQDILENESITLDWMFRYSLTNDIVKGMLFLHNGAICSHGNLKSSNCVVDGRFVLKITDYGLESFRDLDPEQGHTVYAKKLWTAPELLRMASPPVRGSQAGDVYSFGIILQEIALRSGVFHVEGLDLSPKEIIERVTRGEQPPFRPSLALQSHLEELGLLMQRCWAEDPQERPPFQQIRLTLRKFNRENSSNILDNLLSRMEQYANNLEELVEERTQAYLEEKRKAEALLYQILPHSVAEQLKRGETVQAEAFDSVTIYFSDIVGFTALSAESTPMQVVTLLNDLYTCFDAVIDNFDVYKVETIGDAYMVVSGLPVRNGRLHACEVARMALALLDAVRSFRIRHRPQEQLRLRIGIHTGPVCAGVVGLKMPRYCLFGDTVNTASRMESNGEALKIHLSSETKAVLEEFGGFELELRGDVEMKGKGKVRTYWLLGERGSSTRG
#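 HEK293 cells stably expressing human Npr1 and cGMP GloSensor pGS-40F, loaded 2 h with 2% GloSensor reagent, given compound 30 min at room temperature. Luminescence read before and 20 min after 0.1 nM hNppA.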
# Starred values were filed as active, the others as inactive; i = inactive; ? = inconclusive; nt = no result given; [ ] = remark or other dose. Compounds with a hit are over-represented: about 11% of the library has one in this group of screens. Unless noted, the call rests on the fitted dose curve; in most records, active means well fitted curve in the direction sought with a large enough effect; inconclusive means small, poorly fitted or top-dose-only effect, or another doubt; inactive means no such curve, though single readings can be large; an effect the other way counts as inactive or inconclusive. On the % scale 0 is the no-effect control and ±100 the full control effect; potency means the concentration at half of the fitted maximal effect.
SMILES,FLuc inh,NIH3T3 tox,HEK293 tox,NPR1 antag
CCc1cccc(NC(=O)Cn2c(N3CCc4ccccc4C3)nc(C)cc2=O)c1,i,28µM*,?,?
Cc1cn2nc(C(=O)NCc3ccc(Cl)cc3)cc2c(N2CCCC2)n1,i,?,?,6%
C[S+](=O)([O-])N1CCCC2(C1)C(=NC1CCCC1)NC(=O)N2c1cc(F)cc(F)c1 (centres undefined),i,-20%,-8%,0%
COc1ccccc1C(=O)N1CCC(Cc2nc(C(C)C)no2)CC1,i,-20%,?,-4%
O=C(Nc1ccc2n(c1=O)C[C@H]1C[C@@H]2CN(C(=O)Nc2ccc(F)cc2)C1)c1ccccc1,i,22µM*,-6%,1%
CNC(=O)c1cccc(-c2cnc(Nc3cccc(F)c3)c3c2CCO3)c1,22µM*,?,?,-5%[70.6 µM]
COc1ccc(-c2cc(N3CCC(NC(=O)c4cc(C)ccc4C)C3)n[nH]2)cc1 (centres undefined),i,?,?,-11%
c1ccc(-c2ccc3ncc(Nc4ncccn4)n3n2)cc1,i,?,?,1%[70.6 µM]
CNC(=O)c1cc(C)nc2onc(C3CCCN3C(=O)N(C)C)c12 (centres undefined),nt,-9%[138 µM],-18%[172 µM],nt
O=C(Cc1ccc(N(Cc2ccccc2)C(=O)c2ccco2)cc1)Nc1ccccc1,?,?,35µM*,-15%
COCCNC(=O)[C@@H](C)C1CC[C@@]2(C)Cc3sc(NC(=O)CN(C)C)nc3[C@@H](C)[C@@H]2[C@H]1O (some centres undefined),20µM*,1%,-18%,-9%
O=C(C1CC1)N1CCC(Cc2nc(-c3ccc(F)cc3)no2)CC1,i,?,?,?
CN(Cc1ccc(-c2ccccc2)cc1)C(=O)C(C)(C)C,35µM*,?,63µM*,-5%[70.6 µM]
Cc1cc(Cl)ccc1OCCN1CCN(CC2(O)CCCNC2)CC1 (centres undefined),i,22µM*,13µM*,6%
CCCNC(=O)NC[C@@H]1C=C(C)[C@H](Cc2nc3ccccc3[nH]2)C[C@H]1C(C)C,i,35µM*,100µM*,?
CC(C)c1ccc(-c2nc(C3CC(=O)N(c4ccc(F)cc4)C3)no2)cc1 (centres undefined),i,-20%,35µM*,?
CC(C)CC(=O)NC1CCCc2c1[nH]c1ccc(Cl)cc21 (centres undefined),i,20µM*,?,-13%
COCCNC(=O)c1cc(-c2ccccc2F)nc2c1cnn2C,nt,?,-7%[172 µM],nt
Cc1cccc(-c2cccc(CN3CCC(N[S+](=O)([O-])c4c(C)noc4C)CC3)c2)c1,nt,32µM*,28µM*,nt
O=Cc1cccc(-c2ccc(C(=O)O)o2)c1,nt,i,i,nt
Cc1csc(Nc2ccc3c(n2)CN(Cc2ccccc2C)C(=O)CO3)n1,i,25µM*,25µM*,?
Cn1cc(CNc2ccc(-c3nc(-c4cccc(C(F)(F)F)c4)no3)cn2)cn1,i,?,25µM*,?
CC1=C[C@@H](CN2CCN(c3ccccn3)CC2)[C@H](C(C)C)C[C@H]1Cc1nnc(-c2ccc([N+](=O)[O-])cc2)o1,i,?,?,2%
Cc1cc(C)c(CNC(=O)c2nc(-c3cccc(O)c3)cc3c2ccn3C(C)C)c(=O)[nH]1,i,?,?,-15%[70.6 µM]
Cc1ccc(C(=O)NC[C@@H]2CC[C@H]3C[C@@H]2C3(C)C)cc1,i,?,?,6%[70.6 µM]
SMILES,FLuc inh,NIH3T3 tox,HEK293 tox,NPR1 antag
COc1ccc(Nc2ccnc(N3CCC(NC(=O)c4cccc(OC)c4)CC3)n2)cc1,nt,?,35µM*,nt
O=C1CC(c2ccccc2)N(Cc2ccncc2)CCCN(C(=O)C2(c3ccccc3)CC2)CCN1 (centres undefined),i,?,?,0%
O=C1NC(=NC2CCCCC2)C2(CCCN(CC3CC3)C2)N1c1cccnc1 (centres undefined),nt,?,-28%,nt
C[C@@H](Nc1ccc(-c2nc(CCCc3ccccc3)no2)cn1)C(N)=O,i,-8%,-6%,8%
COc1ncccc1-c1ncc2c(n1)OCCN(Cc1ccc(F)cc1F)C2=O,i,?,-29%[172 µM],-7%[70.6 µM]
O=C(c1cccc(Cl)c1)N1CCCC(C(=O)N2CCCC2c2nc3ccncc3[nH]2)C1 (centres undefined),nt,-24%,2%,nt
COc1ccccc1-c1ccc(CN2CCC(NC(=O)c3ccc(Cl)cc3)C2)cc1 (centres undefined),nt,14µM*,25µM*,nt
Cc1cc(C)cc(-c2ccc(CN3CCCC(NC(=O)c4ccccc4F)C3)cc2)c1 (centres undefined),nt,?,79µM*,nt
Cn1nc(C2CCCN(C(=O)Nc3ccc4c(c3)OCCO4)C2)n(C2CCCC2)c1=O (centres undefined),32µM*,2%,12%,-2%
CNC(=O)CCn1ncc2cc(OC3CCc4cccc(-c5ccc(O)c(F)c5)c43)ccc21 (centres undefined),i,40µM*,?,2%
CC(c1ccc(F)cc1)N1Cc2cc(NC(=O)c3cccs3)ccc2OCC1=O (centres undefined),i,?,22µM*,?
Cc1ccc(Nc2ccnc(N3CCC(NC(=O)c4cccc(Cl)c4)CC3)n2)cc1,nt,40µM*,?,nt
Cc1noc(C)c1-c1cc2cc(CO)oc2c(N2CCN(c3ccccn3)CC2)n1,i,?,71µM*,-15%[70.6 µM]
O=C(Nc1cc(C2CC2)nn1-c1ccccc1)c1ccc2ccccc2n1,nt,-32%[138 µM],-29%[172 µM],nt
CN1CCC(NC(=O)c2nc3nc(-c4ccccc4)c(-c4cccc(O)c4)cc3n2C)CC1,i,11µM*,35µM*,-6%
Fc1ccccc1-c1nnc([C@H]2CCN(Cc3cccc(OC(F)(F)F)c3)C2)o1,i,?,112µM*,-1%[70.6 µM]
C=CCNC(=O)Nc1nc2c(s1)C[C@]1(C)CC[C@@H]3[C@H](OC(=O)[C@H]3C)[C@H]1[C@@H]2C,16µM*,-10%[174 µM],?,-19%[70.6 µM]
CS(=O)(=O)c1ccc(-c2cnc([C@@H]3COCCN3Cc3cnc4ccccc4c3)[nH]2)cc1,i,-16%,-23%,5%
C[S+](=O)([O-])c1ccc(-c2nc(C(=O)N3CCN(c4ncccn4)CC3)n3ccncc23)cc1,nt,-5%,?,nt
O=C(Cc1ccc(F)cc1)N1CCN(c2nccc(Nc3ccccc3F)n2)CC1,nt,18µM*,18µM*,nt
O=C(Nc1cccc(Cl)c1)c1cc(-c2ccc[nH]2)n[nH]1,1.6µM*,-3%,-3%,?
